About 83,000 compounds went through this panel and 20% of them were active in at least one assay; those are over-represented in the sample as a whole.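 In brief: 96-well plates, 48 h treatment, single concentration, percent growth endpoint.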 Unmarked numbers belong to inactive results. Active and inactive are the calls of the source. The calls were made as follows: active = growth percent below 10; inactive = the rest.
These compounds were tested on HL-60(TB) leukemia (assay: NCI-60 one-dose screen, 48 h (100 = growth as untreated, 0 = no growth, -100 = all killed)). Conditions: 10 µM unless noted.

Question: For `CCOC(=O)C1=C(N)N(c2ccc(C)cc2)C2=C(C(=O)CC(C)(C)C2)C1c1ccccc1OC` (stereo not drawn), which growth is on record?
Answer: 98.9%

Question: For `COc1ccc(OC)c(-n2cc(C#N)c(N)c2C(=O)c2ccc(Cl)cc2Cl)c1`, which growth is on record?
Answer: 2.46% (active)

Question: With `CCCS(=O)(=O)N1CCCC(C(=O)Nc2nc3ccc(NC(=O)c4ccc(F)c(OC)c4F)cc3s2)C1` (stereo not drawn) as the compound, how does the growth read?
Answer: 27.3%

Question: With `CCCCSc1nc(NCCc2c[nH]c3ccccc23)c(C#N)c(-c2ccccc2)n1` as the compound, how does the growth read?
Answer: 45.8%

Question: How did the growth turn out when `CSc1ccc(NC(=O)c2ccc3nn(/C(C#N)=C/c4ccccn4)nc3c2)cc1` was run?
Answer: -18.9% (active)

Question: With `Cc1cc(C)nc(/N=C(\N)Nc2ccc(S(=O)(=O)Nc3nc(C)cc(C)n3)cc2)n1` as the compound, how does the growth read?
Answer: 94.7%

Question: How did the growth turn out when `CC(C)(C)Nc1nc2cc(Cl)c(Cl)cc2nc1S(C)(=O)=O` was run?
Answer: 36.8%

Question: For `CCOC(=O)C1=C(N)N(c2ccccc2)C2=C(C(=O)CC(C)(C)C2)C1c1ccccc1OC` (stereo not drawn), which growth is on record?
Answer: 99.2%

Question: Which growth does the source give for `COc1ccc(-c2c(N)c(=O)n(C)c3ccccc23)cc1` here?
Answer: 79.3%

Question: Which growth does the source give for `COc1c(F)ccc(C(=O)Nc2ccc3nc(NC(=O)C4CCCN(S(=O)(=O)c5ccc(Br)s5)C4)sc3c2)c1F` (stereo not drawn) here?
Answer: 80.6%

Question: `NS(=O)(=O)c1ccc(NNC(=O)CCC(=O)c2ccccc2)cc1` was tested. Which growth did it give?
Answer: 75.3%

Question: `O=C(/C=C/c1cccc(OCc2ccc(F)cc2)c1)c1nc2ccccc2[nH]1` was tested. Which growth did it give?
Answer: 8% (active)

Question: `CC(C)C[C@H](NC(=O)CNC(=O)C[C@H]1O[C@@H]2OC3(C)CC[C@H]4[C@H](C)CC[C@@H]([C@H]1C)[C@@]24O3)B(O)O` was tested. Which growth did it give?
Answer: 3.8% (active)
